According to PubChem BioAssay (NCATS):
Inconclusive results are not listed. Active and inactive are the calls of the source. Calls come from the whole dose curve; as a rule, active = well fitted curve in the direction sought with a large enough effect; inconclusive = small, poorly fitted or top-dose-only effect, or another doubt; inactive = no such curve, though single readings can be large; an effect the other way counts as inactive or inconclusive.

Columns and labels:
[1] = qHTS of pediatric cancer cell lines to identify multiple opportunities for drug repurposing: Primary screen for Rh18 cells (AID 1347102); note: nearly all actives have a fitted effect of over 65% in size; note: potency is the fitted concentration of half-maximal effect; for activity change, negative = cytotoxic: % is set by controls: 0 for no effect and ±100 for the full control effect
How it was run: (§1)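 Cells (500-1,000/well) in growth media were settled 5 h at 37 degrees C, then given compounds for 48 h. Viability was read as CellTiter-Glo luminescence. Primary runs used MIPE at 11 points (0.78 nM-46 µM) and NPC at 8 points (0.59 nM-46 µM); follow-ups used 11 points.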

[2] = qHTS of pediatric cancer cell lines to identify multiple opportunities for drug repurposing: Primary screen for OHS-50 cells (AID 1347103); note: nearly all actives have a fitted effect of over 40% in size; note: potency is the fitted concentration of half-maximal effect;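 for activity change, negative = cytotoxic: plate controls were DMSO neutral control for no effect and bortezomib positive control for full effect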
How it was run: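 Cells (500-1,000/well) rested 5 h, then received compounds for 48 h; metabolically active cells were measured by CellTiter-Glo luminescence. Final concentrations spanned up to 46 µM (MIPE, 11-point) or 0.59 nM-46 µM (NPC, 8-point) in primary screens, 11-point in follow-ups.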

[3] = qHTS of pediatric cancer cell lines to identify multiple opportunities for drug repurposing: Primary screen for RD cells (AID 1347104); note: nearly all actives have a fitted effect of over 55% in size; note: potency is the fitted concentration of half-maximal effect;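 for activity change, negative = cytotoxic: plate controls were DMSO for no effect and bortezomib for full effect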
How it was run: (§2)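 Viability was measured as metabolically active cells after 48 hours of treatment, read by CellTiter-Glo luminescence. Compounds were tested at multiple final concentrations, giving concentration-response curves.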

[4] = qHTS of pediatric cancer cell lines to identify multiple opportunities for drug repurposing: Primary screen for control Hh wild type fibroblast cells (AID 1347106); note: nearly all actives have a fitted effect of over 55% in size; note: potency is the fitted concentration of half-maximal effect;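 for activity change, negative = cytotoxic: series mostly up to about 46 µM; % is set by controls: 0 for no effect and ±100 for the full control effect; a drop in luminescence marks cytotoxicity and a rise apparent proliferation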
How it was run: as §1

[5] = qHTS of pediatric cancer cell lines to identify multiple opportunities for drug repurposing: Primary screen for Rh30 cells (AID 1347107); note: nearly all actives have a fitted effect of over 75% in size; note: potency is the fitted concentration of half-maximal effect; for activity change, negative = cytotoxic: series mostly up to about 46 µM; % is set by controls: 0 for no effect and ±100 for the full control effect
How it was run: as §1

[6] = qHTS of pediatric cancer cell lines to identify multiple opportunities for drug repurposing: Primary screen for Rh41 cells (AID 1347108); note: nearly all actives have a fitted effect of over 70% in size; note: potency is the fitted concentration of half-maximal effect;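 for activity change, negative = cytotoxic: series mostly up to about 46 µM; luminescence drop marks cytotoxic hits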
How it was run: as §2

[7] = qHTS of pediatric cancer cell lines to identify multiple opportunities for drug repurposing: Primary screen for MG 63 (6-TG R) cells (AID 1347105); note: nearly all actives have a fitted effect of over 50% in size; note: potency is the fitted concentration of half-maximal effect; for activity change, negative = cytotoxic: % is set by controls: 0 for no effect and ±100 for the full control effect
How it was run: as §2

[8] = qHTS of pediatric cancer cell lines to identify multiple opportunities for drug repurposing: Confirmatory screen for A673 cells (AID 1347110);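 note: cells exposed to compound for 48 h before the viability read; nearly all actives have a fitted effect of over 65% in size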; note: potency is the fitted concentration of half-maximal effect
How it was run: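 qHTS titration format: primary MIPE 0.78 nM-46 µM (11 pts), NPC 0.59 nM-46 µM; confirmation 11 pts. 48 h, CTG luminescence.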

[9] = qHTS of pediatric cancer cell lines to identify multiple opportunities for drug repurposing: Confirmatory screen for SK-N-MC cells (AID 1347111);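 note: cells exposed to compound for 48 h before the readout; plate controls were DMSO for no effect and bortezomib for full effect; nearly all actives have a fitted effect of over 70% in size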
How it was run: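 Metabolically active cells were quantified by ATP-dependent luminescence (CellTiter-Glo, 15 min at room temperature) following 48 h treatment. Cells had been plated at 500-1,000 per well and settled for 5 h beforehand.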

[10] = qHTS of pediatric cancer cell lines to identify multiple opportunities for drug repurposing: Confirmatory screen for NB1643 cells (AID 1347109); note: potency is the fitted concentration of half-maximal effect; nearly all actives have a fitted effect of over 45% in size
How it was run: as §1

FC1(F)C(F)(F)C(F)(F)C2(F)C(F)(F)C(F)(F)C(F)(F)C(F)(F)C2(F)C1(F)F (configuration not stated)
inactive: Potency [1] | Potency [2] | Potency [3] | Potency [4] | Potency [5] | Potency [6]

O=c1[nH]c(=O)n([C@H]2C[C@H](O)[C@@H](CO)O2)cc1F
inactive: Potency [1] | Potency [2] | Potency [7] | Potency [4]

Clc1cccc(C(c2ccc3nc[nH]c3c2)n2ccnc2)c1 (configuration not stated)
inactive: Potency [1] | Potency [2] | Potency [3] | Potency [4] | Potency [5] | Potency [6]

CC1CCc2c(N3CCC(O)CC3)c(F)cc3c(=O)c(C(=O)O)cn1c23 (configuration not stated)
inactive: Potency [1] | Potency [2] | Potency [3] | Potency [4] | Potency [5] | Potency [6]

CCC1NC(=O)c2cc(S(N)(=O)=O)c(Cl)cc2N1 (configuration not stated)
inactive: Potency [1] | Potency [2] | Potency [3] | Potency [4] | Potency [5] | Potency [6]

CCN(CC)CCNC(=O)COc1ccc(OC)cc1
inactive: Potency [1] | Potency [2] | Potency [3] | Potency [4] | Potency [5] | Potency [6]

CC1(C)OC[C@@H]2O[C@@]3(C(=O)O)OC(C)(C)O[C@H]3[C@@H]2O1
inactive: Potency [1] | Potency [2] | Potency [3] | Potency [4] | Potency [5] | Potency [6]

CC(C)NCC(O)c1ccc2ccccc2c1 (configuration not stated)
inactive: Potency [1] | Potency [2] | Potency [7] | Potency [4] | Potency [5] | Potency [6]

O=C1C(O)=C(O)C(=O)C(O)=C1O
inactive: Potency [1] | Potency [2] | Potency [3] | Potency [4] | Potency [5] | Potency [6]

CCN1CCN(C(=O)N[C@@H](C(=O)N[C@@H]2C(=O)N3C(C(=O)O)=C(CSc4nnnn4C)CS[C@H]23)c2ccc(O)cc2)C(=O)C1=O
inactive: Potency [1] | Potency [2] | Potency [7] | Potency [4] | Potency [5]

CN(C)CCN1C(=O)c2ccccc2N(C)c2ccccc21
inactive: Potency [1] | Potency [2] | Potency [3] | Potency [4] | Potency [5]

COP(=O)(OC)OC(c1ccc(Cl)cc1)P(=O)(OC)OC (configuration not stated)
inactive: Potency [1] | Potency [2] | Potency [7] | Potency [4] | Potency [5] | Potency [6]

O=C(O)c1ccc(S(=O)(=O)N(Cl)Cl)cc1
inactive: Potency [1] | Potency [2] | Potency [7] | Potency [4] | Potency [5]

CC(C)n1c(/C=C/[C@@H](O)C[C@@H](O)CC(=O)O)c(-c2ccc(F)cc2)c2ccccc21
inactive: Potency [4]
active: Potency [1] 7.5 µM | Potency [2] 6.92 µM | Potency [7] 0.841 µM

CN1CCN(c2c(F)cc3c(=O)c(C(=O)O)cn4c3c2SCC4)CC1
inactive: Potency [1] | Potency [2] | Potency [3] | Potency [4] | Potency [5]

O=C(Nc1ccc([N+](=O)[O-])cc1)Nc1ccc([N+](=O)[O-])cc1
inactive: Potency [1] | Potency [2] | Potency [3] | Potency [4] | Potency [5] | Potency [6]

CCOC(=O)[C@H](CCc1ccccc1)N[C@@H](C)C(=O)N1[C@H](C(=O)O)C[C@@H]2CCC[C@@H]21
inactive: Potency [1] | Potency [2] | Potency [3] | Potency [4] | Potency [5] | Potency [6]

NS(=O)(=O)c1cc(C(=O)O)cc(N2CCCC2)c1Oc1ccccc1
inactive: Potency [1] | Potency [2] | Potency [3] | Potency [4] | Potency [5] | Potency [6]

C=C1c2cccc(O)c2C(O)=C2C(=O)[C@]3(O)C(O)=C(C(N)=O)C(=O)[C@@H](N(C)C)[C@@H]3[C@@H](O)[C@H]12
inactive: Potency [1] | Potency [2] | Potency [3] | Potency [4] | Potency [5] | Potency [6]

CCN(CC)CCNC(=O)c1cc(Br)c(N)cc1OC
inactive: Potency [1] | Potency [2] | Potency [3] | Potency [4] | Potency [5] | Potency [6]

O=C(O)P(=O)(O)O
inactive: Potency [1] | Potency [2] | Potency [3] | Potency [4] | Potency [5] | Potency [6]

OCc1ccccn1
inactive: Potency [1] | Potency [2] | Potency [3] | Potency [4] | Potency [5] | Potency [6]

Cc1c(-c2ccccc2)oc2c(C(=O)OCCN3CCCCC3)cccc2c1=O
inactive: Potency [1] | Potency [2] | Potency [3] | Potency [4] | Potency [5] | Potency [6]

CN(C)C(=O)Nc1ccc(Cl)c(Cl)c1
inactive: Potency [8]

COc1ccc(C(=O)c2ccccc2)c(O)c1
inactive: Potency [8] | Potency [9]

CCN[C@@H]1C[C@H](N)[C@@H](OC2OC(CN)=CCC2N)[C@H](O)[C@H]1O[C@H]1OC[C@](C)(O)[C@H](NC)[C@H]1O (some centres not stated)
inactive: activity change, negative = cytotoxic [9] -2.44% [at 0.556 µM]

CCNC(=O)/C=C/c1cccc(Br)c1
inactive: Potency [1] | Potency [3] | Potency [4] | Potency [5] | Potency [6]

C#C[C@]1(O)CC[C@H]2[C@@H]3CCc4cc(OC)ccc4[C@H]3CC[C@@]21C
inactive: Potency [1] | Potency [7] | Potency [4] | Potency [5] | Potency [6]

O=C(CN1CCN(Cc2ccc3c(c2)OCO3)CC1)N1c2ccccc2Sc2ccccc21
inactive: Potency [1] | Potency [3] | Potency [7] | Potency [4] | Potency [5] | Potency [6]

CCCCC(CC)COC(=O)/C=C/c1ccc(OC)cc1 (configuration not stated)
inactive: Potency [1] | Potency [3] | Potency [4] | Potency [5] | Potency [6]

COC(=O)C(c1ccccc1Cl)N1CCc2sccc2C1 (configuration not stated)
inactive: Potency [1] | Potency [3] | Potency [7] | Potency [4] | Potency [5] | Potency [6]

CCO[C@@H]1O[C@H](C(COCc2ccccc2)OCc2ccccc2)[C@H](OCc2ccccc2)[C@H]1O (some centres not stated)
active: Potency [7] 10.6 µM
inactive: Potency [1] | Potency [4] | Potency [5]

COc1cc(N)c(Cl)cc1C(=O)NC1CCN(Cc2ccccc2)CC1
inactive: Potency [1] | Potency [3] | Potency [7] | Potency [4] | Potency [5] | Potency [6]

CC(C)(C)CC(C)(C)c1ccc(O)c(-n2nc3ccccc3n2)c1
inactive: Potency [1] | Potency [3] | Potency [7] | Potency [4] | Potency [5] | Potency [6]

CCC(CC)(CC(=O)Nc1cccc(/C=C/c2nc(C3CCC3)cs2)c1)C(=O)O
inactive: Potency [1] | Potency [3] | Potency [7] | Potency [4] | Potency [5] | Potency [6]

CCN(CC)CCOC(=O)C(Cc1cccc2ccccc12)CC1CCCO1 (configuration not stated)
inactive: Potency [1] | Potency [7] | Potency [4] | Potency [5]

NC(N)=NN=C(/C=C/c1ccc([N+](=O)[O-])o1)/C=C/c1ccc([N+](=O)[O-])o1
active: Potency [1] 1.19 µM | Potency [3] 0.841 µM | Potency [4] 21.1 µM | Potency [5] 3.35 µM | Potency [6] 1.19 µM | Potency [10] 1.17 µM | Potency [8] 2.61 µM

N=C(N)N1CCc2ccccc2C1
inactive: activity change, negative = cytotoxic [1] 1.68% [at 4.84 µM] | activity change, negative = cytotoxic [3] -9.62% [at 4.84 µM] | activity change, negative = cytotoxic [4] -9.54% [at 4.84 µM] | activity change, negative = cytotoxic [5] 7.74% [at 4.84 µM] | activity change, negative = cytotoxic [6] 1.21% [at 4.84 µM]

COc1ccc(C(=O)c2ccccc2O)c(O)c1
inactive: Potency [1] | Potency [3] | Potency [4] | Potency [5] | Potency [6]

C#C[C@]1(OC(C)=O)CC[C@H]2[C@@H]3CCC4=C/C(=N/O)CC[C@@H]4[C@H]3CC[C@@]21CC
inactive: Potency [1] | Potency [4] | Potency [5]
active: Potency [3] 29.9 µM

CC(C)[N+](C)(C)CC(O)COc1cccc2ccccc12 (configuration not stated)
inactive: Potency [1] | Potency [3] | Potency [7] | Potency [4] | Potency [5] | Potency [6]

CN1CCN(C2=Nc3ccccc3Sc3ccc(Cl)cc32)CC1
inactive: Potency [1] | Potency [3] | Potency [7] | Potency [4] | Potency [5] | Potency [6]

CC(C)=CCOc1ccc(/C=C/C(=O)c2ccc(OCC=C(C)C)cc2OCC(=O)O)cc1
inactive: Potency [1] | Potency [4] | Potency [5] | Potency [6]
active: Potency [7] 33.5 µM

CCCCC(CC)CN1CN(CC(CC)CCCC)CC(C)(N)C1 (configuration not stated)
inactive: Potency [1] | Potency [3] | Potency [7] | Potency [4] | Potency [5] | Potency [6]

OC(C#CCN1CCCC1)(c1ccccc1)c1ccccc1
inactive: Potency [1] | Potency [3] | Potency [7] | Potency [4] | Potency [5] | Potency [6]
